Results as given in PMC4336329 (PLoS ONE, 2015).
Hit rate of the full screen: of about 310,000 compounds, about 14,000 (4.5%) showed an effect of 50% or more. The effect is printed as a negative number. The sample as a whole holds a higher share of strong results than the screen did.

What follows are compounds tested against human ether-à-go-go-related gene (hERG) potassium channel (human, UniProt Q12809) (assay: primary screen, population patch clamp on CHO cells stably expressing hERG; higher = less effect of the substance).
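Also: peak tail current of the secondary pulse compared with the same well before compound.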

human ether-à-go-go-related gene (hERG) potassium channel, sequence (Q12809 whole entry, looked up): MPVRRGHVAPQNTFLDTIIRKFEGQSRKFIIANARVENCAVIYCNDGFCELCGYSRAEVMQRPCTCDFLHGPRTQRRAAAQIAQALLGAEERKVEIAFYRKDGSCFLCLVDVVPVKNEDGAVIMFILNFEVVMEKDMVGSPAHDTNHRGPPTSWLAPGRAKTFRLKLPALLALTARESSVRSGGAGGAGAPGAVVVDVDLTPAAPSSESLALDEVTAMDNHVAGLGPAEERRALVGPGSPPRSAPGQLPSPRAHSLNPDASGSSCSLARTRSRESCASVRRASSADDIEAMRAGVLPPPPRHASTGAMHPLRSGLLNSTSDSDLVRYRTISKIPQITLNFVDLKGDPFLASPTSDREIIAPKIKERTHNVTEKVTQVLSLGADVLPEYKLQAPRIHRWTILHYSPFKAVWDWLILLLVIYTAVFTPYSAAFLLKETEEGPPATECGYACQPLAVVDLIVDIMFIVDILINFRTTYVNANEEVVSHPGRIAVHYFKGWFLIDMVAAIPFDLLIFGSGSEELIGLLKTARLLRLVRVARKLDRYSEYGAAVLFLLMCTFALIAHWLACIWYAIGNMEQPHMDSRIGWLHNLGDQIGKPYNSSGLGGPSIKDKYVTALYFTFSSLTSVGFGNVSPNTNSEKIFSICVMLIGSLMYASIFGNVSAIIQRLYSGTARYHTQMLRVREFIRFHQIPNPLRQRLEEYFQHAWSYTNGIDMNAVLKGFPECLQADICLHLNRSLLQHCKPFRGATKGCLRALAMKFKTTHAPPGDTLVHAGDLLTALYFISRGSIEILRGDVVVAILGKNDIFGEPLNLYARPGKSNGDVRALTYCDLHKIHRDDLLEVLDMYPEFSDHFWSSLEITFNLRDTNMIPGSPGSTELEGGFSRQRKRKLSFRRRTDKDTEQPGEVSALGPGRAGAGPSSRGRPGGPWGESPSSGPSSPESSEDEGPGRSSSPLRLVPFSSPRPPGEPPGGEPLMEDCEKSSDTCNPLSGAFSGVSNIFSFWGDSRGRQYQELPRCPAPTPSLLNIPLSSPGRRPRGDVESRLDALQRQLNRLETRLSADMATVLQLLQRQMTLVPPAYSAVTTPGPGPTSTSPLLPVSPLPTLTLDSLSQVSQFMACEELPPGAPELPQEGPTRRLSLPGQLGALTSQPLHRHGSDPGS

SMILES | hERG current change (%, negative = inhibition) at 10uM [%]
COC(=O)Cn1cc(C(=O)OC)c2ccccc21 | -4.51
CCC(C(=O)Nc1cccc(C(F)(F)F)c1)c1ccccc1 (centres unmarked) | 3.89
CN1C2CCC1CC(OC(=O)c1ccc(Cl)cc1)(C(=O)O)C2.Cl (centres unmarked) | 1.82
O=C(NCc1ccccc1)C1=C[C@H](c2csc3ccccc23)C[C@H](OCCCCO)O1 | -12.5
CC1CN(CC(=O)NCc2ccc(F)cc2)CC(C)O1 (centres unmarked) | 7.79
COCCNC(=S)Nc1ccc2nc(N3CCCC3)cc(C)c2c1 | -71.6
CSc1cccc(NC(=O)CN(C2CCCCC2)S(C)(=O)=O)c1 | -7.59
O=[N+]([O-])c1ccccc1Oc1ccc(S(=O)(=O)N2CCOCC2)cc1 | -63.8
O=S(=O)(c1ccccc1)c1nc(-c2cccs2)oc1NCc1cccnc1 | -50.5
Cc1ccc2c(c1)nnc1nnc(SCC(=O)O)n12 | 3.45
CCCCSc1nnc(CNC(=O)C23CC4CC(CC(C4)C2)C3)n1Cc1ccccc1 | -29.7
O=C(NCCN1CCOCC1)c1cc2sccc2n1Cc1ccc(F)cc1 | -47
COc1ccc(Cn2c(=O)[nH]c3cc(OC)c(OC)cc3c2=O)cc1 | 7.17
O=C(/C=C/c1ccccc1)N1CCC(c2ccccc2)C1 (centres unmarked) | -57.6
Cc1ccc(CN(CC(=O)NCc2ccccn2)S(=O)(=O)c2ccccc2)cc1 | -23.9
CC(NC(=O)c1ccc2c(c1)OCO2)C(c1cccs1)N1CCN(c2ccccc2)CC1 (centres unmarked) | 3.68
COc1ccc(N(CC(=O)N2CCCCC2)S(=O)(=O)c2c(C)nn(C)c2C)cc1 | 4.36
O=C(CCc1nc(-c2ccccc2)no1)NC1CCCCCC1 | 1.28
CC(=O)c1cccc(Nc2cc(C)nc3c(C)cccc23)c1.Cl | -72.8
CC1CC(C)CN(C(=S)Nc2ccc(OC(F)F)cc2)C1 (centres unmarked) | -36.6
O=C(c1cccc(S(=O)(=O)N2CCOCC2)c1)N(Cc1nnc(-c2ccccc2Cl)o1)C1CC1 | -24.9
COc1cccc(Nc2cc(C)c3ccccc3n2)c1 | 6.21
COc1ccc(C(=O)NCCNc2ccc([N+](=O)[O-])cc2)cc1OC | -1.31
Cc1ccccc1-c1nc(SCc2cccnc2)c2c(=O)n(C)c(=O)n(C)c2n1 | 10.5
Br.COc1ccc(C(=O)CN2CCCCC2)cc1 | 7.07

SMILES | hERG current change (%, negative = inhibition) at 10uM [%]
Cc1cc2c(c(=O)n1CCN(C)C)C(c1ccc(Br)cc1)C(C#N)=C(N)O2 (centres unmarked) | -58.5
Cc1oc(-c2ccc(Cl)cc2)nc1CN1CCC(C(=O)NCCCN2CCCC(C)C2)CC1 (centres unmarked) | -16.5
O=C1CCCN1CC1CCCN(Cc2nc(COc3ccccc3)no2)C1 (centres unmarked) | 28.6
Cc1c(C(=O)N2CCN(c3ccccn3)CC2)sc2ncnc(N3CCOCC3)c12 | -59
O=C(c1cc(Cl)cc(Cl)c1)N1CCC(=O)N(C(COCc2ccccc2)Cc2ccccc2)CC1 (centres unmarked) | -10
CC(C(=O)N1CCc2ccccc21)N1CCN(S(=O)(=O)c2cccs2)CC1 (centres unmarked) | -28.8
Cc1ccc(OCCC(=O)OCC(=O)c2c(N)n(C)c(=O)n(C)c2=O)cc1 | -58.3
COc1ccc(-c2noc(CSc3nnc(-c4ccccc4)n3C)n2)cc1 | -32.8
NC(=O)c1ccc(NC(=O)CN2CCOCC2)cc1 | 17.9
c1ccc2c(NCCc3c[nH]c4ccccc34)c3ccccc3nc2c1 | -74.7
Cc1ccc(OCc2cc(C(=O)N3CC4C[C@@H]5CC3C[C@H](C4)C5)no2)cc1C | 15.7
O=C(CCCOc1ccc(Cl)cc1Cl)N/N=C/c1cccc([N+](=O)[O-])c1 | 9.56
CCOc1ccc(NC(=O)C2CCCN2S(=O)(=O)c2ccc3c(c2)C(C)(C)C(=O)N3C)cc1 (centres unmarked) | -6.75
Cn1nc(C(=O)N2CCN(c3ccccc3F)CC2)c2c1-c1ccccc1S(=O)(=O)C2 | -21.2
Cc1ccc(-c2c[n+](CC(=O)Nc3c(C)cccc3C)c3n2CCC3)cc1.[Cl-] | 14.1
COc1ccc(/C=N/NC(=O)c2ccoc2C)cc1OC | -9.75
CCOC(=O)C1(Cc2cccc(OC)c2)CCN(Cc2cccn2-c2ccccn2)CC1 | -74.8
O=C(Nc1cc(Oc2ccc(Cl)cc2)cc([N+](=O)[O-])c1)c1ccco1 | 15
N#Cc1c(NC(=O)c2nc3ncccn3n2)sc2c1CCCCC2 | 2.44
O=C(Nc1nc2ccccc2n1CCN1CCCCC1)c1ccco1 | -54.8
COc1ccc(-c2cc(C)nc(SCC(=O)c3cccc([N+](=O)[O-])c3)n2)cc1 | 0.439
Cc1ccc(C)c(NS(=O)(=O)c2ccc3c(c2)NC(=O)CCS3)c1 | -15
Cc1[nH]nc2c1C(c1ccsc1C)C(C#N)=C(N)O2 (centres unmarked) | 2.25
CC(C(=O)NCC1CCCO1)n1cccc1C(=O)c1ccccc1 (centres unmarked) | 15.1
Cn1c(=O)c2c(nc(N/N=C/c3ccncc3)n2Cc2ccccc2)n(C)c1=O | -28.8

SMILES | hERG current change (%, negative = inhibition) at 10uM [%]
O=C(Nc1ccccc1)c1ccc(NCC2CCCO2)c([N+](=O)[O-])c1 (centres unmarked) | -2.42
CC(=O)c1cc(-c2ccccc2)n(CC(=O)N2CCCC2)c1C | 13.3
c1cncc(CSc2ccc(-c3cccnc3)nn2)c1 | 9.04
Cc1cc(C)n(-c2ccc(C(=O)N3CCN(S(=O)(=O)c4ccc(Cl)cc4)CC3)cc2)n1 | -25.8
O=C(NCC(=O)N1CCN(C(=O)c2ccco2)CC1)c1ccccc1 | -7.74
O=C(NCC(=O)N1CCN(C(=O)c2ccco2)CC1)c1ccc(Br)cc1 | -53.9
COc1cc(C=O)ccc1OCCOCCOc1ccc(Cl)cc1 | -37.6
COC(=O)c1cc(N2CCNCC2)nc2ccccc12.Cl | -17
COc1ccc(NC(=O)CCOc2ccc(C)cc2)cc1S(=O)(=O)N1CCOCC1 | -34.9
COc1cc(C2C(C#N)=C(N)Oc3cc(O)ccc32)cc(OC)c1OC (centres unmarked) | 4.91
O=C1CC2(CCN(C(=O)COc3ccc(F)cc3)CC2)Oc2ccccc21 | -42.6
O=C(CSc1nnc(-c2cccnc2)o1)Nc1cccc(F)c1 | -1.97
Cc1cccc(OCC(=O)Nc2ccc(C(=O)NCc3cccnc3)cc2)c1 | -0.608
Cn1c(CN2CCCC2)nc2cc(NS(=O)(=O)c3ccc(Cl)cc3)ccc21 | -61.7
CCN1CCN(Cc2ccc(NC(=O)c3cc(NC(=O)c4cc(C)on4)cc(OC)c3)cc2C(F)(F)F)CC1.O=C(O)C(F)(F)F | -28.7
CN(C)c1ccc(C(=O)N2CCCC(N3CCN(Cc4ccc5c(c4)OCO5)CC3)C2)cc1 (centres unmarked) | -82.3
Cc1ccc(OCCC(=O)Nc2ccc(F)c(Cl)c2)cc1 | 5.65
CCOc1ccc(OCCCC(=O)NCCc2ccc(OC)cc2)cc1 | 25.8
CC(=O)c1ccccc1NS(=O)(=O)c1c(C)nn(-c2ccccc2)c1C | 3.03
COc1ccc(-c2cc(C3CCN(Cc4ccc([N+](=O)[O-])cc4)CC3)[nH]n2)cc1 | -73
COCC(=O)OCC(=O)N1N=C(c2ccc(Cl)cc2)CC1c1ccco1 (centres unmarked) | -28.1
COc1cc(OC)cc(-c2cc3nc(C)c(CCC(=O)NCc4ccccc4)c(C)n3n2)c1 | -33.8
CC1(C)Cc2ccccc2-c2nc3n(c(=O)c21)CCCS3 | 12.8
CCOC(=O)C1CCN(C(=O)c2ccc3c(c2)S(=O)(=O)c2ccccc2C3=O)CC1 | -76.6
COc1cc(CSc2nnnn2-c2ccc(C)cc2)cc(OC)c1OC | 8.81

SMILES | hERG current change (%, negative = inhibition) at 10uM [%]
COc1ccc(CCNC(=O)NCCc2c[nH]c3ccccc23)cc1OC | -3.31
CC(C)(C)C(=O)Nc1ccc(S(=O)(=O)c2ccc(NC(=O)C(C)(C)C)cc2)cc1 | 18.6
O=c1[nH]c(=O)n(Cc2ccc(F)cc2)c(O)c1C=NCCCn1ccnc1 | 4.08
CN(C)C1=NCCN1CCc1ccc(F)cc1 | -9.03
CCOC(=O)N1CCN(C(=O)/C(=C/c2cccs2)NC(=O)c2cccs2)CC1 | -45.7
COCCn1c(N)c(C(=O)NCC2CCCO2)c2nc3ccccc3nc21 (centres unmarked) | -7.66
Cc1ccc(NC(=O)CN(C)C(=O)c2ccc(Sc3nncn3C)c([N+](=O)[O-])c2)cc1 | -40.3
O=C(Nc1ccc(F)c(Cl)c1)c1ccccc1 | 0.672
CC(C)(C)c1cc(NCCCn2ccnc2)n2ncc(-c3ccc(Cl)cc3)c2n1 | 12.1
CCN(CC)CCn1c(NC(=O)c2ccccc2O)nc2ccccc21 | -68
Cc1cc(=O)n2nc(N3CCCC(C(=O)NC4CCCCC4C)C3)sc2n1 (centres unmarked) | 9.32
CCn1c(CCNC(=O)c2cccs2)nnc1SCC(=O)NC1CCCCC1 | 0.651
O=C(CC1C(=O)CCCC1=O)c1ccccc1 | 25.1
O=C(CN1CCN(c2ncc(C(F)(F)F)cc2Cl)CC1)N1CCN(c2ncc(C(F)(F)F)cc2Cl)CC1 | 11.7
Cc1c(C(=O)N(CC(C)C)c2c(N)n(Cc3ccccc3)c(=O)[nH]c2=O)sc2nc3n(c(=O)c12)CCC3 | 7.27
CCN(C(=O)COc1ccccc1C(=O)NCc1ccccc1)C1CCS(=O)(=O)C1 (centres unmarked) | -22.1
COC(=O)c1ccccc1NC(=O)CN1CCC(NC(=O)c2ccc(C)cc2)CC1 | 8.67
CCOC(=O)N1CCC(NC(=O)c2cccs2)CC1 | 6.2
Cc1ccc(F)cc1NC(=O)C12CC3CC(C1)CC(n1cnc([N+](=O)[O-])n1)(C3)C2 | -52.8
CCc1ccc(CNCCc2ccccc2F)cc1 | -67.7
OC(COC(c1ccc(Cl)cc1)c1ccc(Cl)cc1)CN1CCCC1 (centres unmarked) | -77.4
Cc1cc(=O)oc2cc(OS(C)(=O)=O)ccc12 | 4.31
COc1ccc(C[C@@H]2CN3C(=NC[C@@H]3C)N2C[C@H](C)NC(=O)CCC2CCCCC2)cc1 | -67.4
